PubChem BioAssay
The source made the active and inactive calls. Unless noted, no rule for the calls is given here.

Key:
[1] = anti-His antibody binders, primary screen, artefact control for SMM control protein annotation, biochemical, small-molecule microarray, 635 nm fluorescence (AID 1128); settings: anti-His Alexa647 antibody binding, higher = more signal;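 also: score merges feature fluorescence with signal-to-noise for each printed compound spot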
[2] = tested on: Human papillomavirus type 1a E7 protein (residues 1-88); assay: HPV1a E7 small-molecule binders, primary screen, biochemical, small-molecule microarray, residues 1-88, 635 nm (AID 1129); settings: small-molecule microarray binding, fluorescence 635 nm; higher = more signal
[3] = target: Focal adhesion kinase 1 (Homo sapiens) (UniProt Q05397); assay: small-molecule microarray binders of FAK, primary screen, biochemical, 635/667 nm fluorescence, BSA, DTT (AID 1130); settings: PTK2 binding, 635 nm fluorescence, higher = more signal;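 also: composite of spot emission at 667 nm and signal to noise over triplicate slides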
[4] = tested on: Fibrinogen (Alexa647-labelled); assay: fibrinogen binders on compound microarrays, profiling panel, artefact control for SMM control-protein annotation, biochemical, small-molecule microarray, 635/667 nm fluorescence (AID 1131); settings: fibrinogen-A647 binding fluorescence, higher = more signal;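 also: z-score merges 667 nm fluorescence with per-spot signal-to-noise over triplicate slides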
[5] = target: Follistatin (Homo sapiens) (UniProt P19883); assay: follistatin binders on small-molecule microarrays, primary screen, biochemical, small-molecule microarray, 635/667 nm fluorescence (AID 1132); settings: FST binding, 635 nm fluorescence, higher = more signal
[6] = target: Fibroblast growth factor 2 (Homo sapiens) (UniProt P09038); assay: FGF2 binders on small-molecule microarrays, primary screen, biochemical, small-molecule microarray, 635/667 nm fluorescence (AID 1133); settings: small-molecule microarray binding, FGF2, fluorescence 635/667; higher = more signal
[7] = mitochondrial membrane potential change in A549 cells, profiling panel, cell-based, JC-1 fluorescence, basal, 24 h, 100 nL (AID 1138); settings: higher = more signal;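 also: A549 lung adenocarcinoma cells under basal conditions with no added stimulus; test concentration not given here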
[8] = tested on: Lefty1; assay: Lefty1 binders on small-molecule microarrays, primary screen, biochemical, small-molecule microarray, 635/667 nm fluorescence (AID 1139); settings: small-molecule microarray binding, fluorescence 635/667; higher = more signal
[9] = tested on: wheat germ agglutinin (Triticum aestivum), Alexa647-labelled; assay: wheat germ agglutinin binders on compound microarrays, profiling panel, artefact control for SMM control-protein annotation, biochemical, small-molecule microarray, 635/667 nm fluorescence (AID 1140); settings: WGA-A647 binding, 635 nm fluorescence, higher = more signal;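 also: score merges 667 nm feature emission with signal to noise over triplicate slides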
[10] = target: Luciferin 4-monooxygenase (Photinus pyralis) (UniProt P08659); assay: firefly luciferase enzyme inhibitors, primary screen, biochemical, luminescence, purified enzyme, 2006 set (AID 1141); settings: SteadyGlo luminescence, 30 min, higher = more signal, called active from +8 up or from −8 down;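 also: cell-free assay with purified firefly luciferase at 100 ng per well in PBS; test concentration not given here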
[11] = tested on: Wnt5a (protein binding on small-molecule microarray); assay: Wnt5a binders on small-molecule microarray, primary screen, biophysical, 635/667 nm fluorescence (AID 1142); settings: 635 nm fluorescence, higher = more signal;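 also: fluorescence read at 667 nm with signal to noise per printed feature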
[12] = cell viability in Huh7 cells, primary screen, cytotoxicity control for HCV replication inhibitor project, CellTiter-Glo luminescence, basal, 48 h (AID 1143); settings: Huh7 HCV replicon, higher = more signal, called active from +8 up or from −8 down;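 also: Huh7 hepatoma cells carrying a hepatitis C replication reporter with no stimulus; test concentration not given here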
[13] = P. aeruginosa biofilm formation inhibitors, primary screen, PAO1 strain, BacTiter-Glo luminescence, LB-PBS (AID 1144); settings: 12 h, higher = more signal
[14] = CREB reporter modulators without forskolin, primary screen, cell-based, PC12, CRE-LacZ reporter, unstimulated (AID 1145); settings: no forskolin, luminescence, 4.5 h, higher = more signal, called active from +8 up or from −8 down
[15] = CREB reporter modulators under forskolin, primary screen, cell-based, PC12, CRE-LacZ reporter, forskolin-stimulated (AID 1146); settings: luminescence, 4.5 h, higher = more signal, called active from +8 up or from −8 down;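 also: PC12 cells with 6xCRE LacZ reporter stimulated by forskolin 10 µM; beta-galactosidase reporter signal reflecting CREB driven transcription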
[16] = target: Streptavidin (Streptomyces avidinii) (UniProt P22629); assay: streptavidin binders on small-molecule microarray, primary screen, artefact control for SMM compound annotation, biophysical, 635/667 nm fluorescence (AID 1147); settings: streptavidin binding, higher = more signal;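 also: signal reflects streptavidin binding to arrayed compounds as a control protein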
[17] = small-molecule binders of probe aInhba, primary screen, biochemical, small-molecule microarray, 635/667 nm fluorescence (AID 1148); settings: higher = more signal;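 also: score merges 667nm spot fluorescence with signal-to-noise for antibody binding to printed compounds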
[18] = target: Torsin-1A (Homo sapiens) (UniProt O14656); assay: torsin A binders from cell lysate, primary screen, small-molecule microarray, wild-type, 635/667 nm (AID 1149); settings: COS7 hTOR1A-WT lysate, 635 nm fluorescence, higher = more signal
[19] = target: Torsin-1A (Homo sapiens) (UniProt O14656); assay: small-molecule binders of mutant TOR1A in lysate, primary screen, cell lysate, small-molecule microarray, COS7 lysate, 635/667 nm fluorescence (AID 1150); settings: COS7 hTOR1A mutant lysate, 635 nm fluorescence, higher = more signal;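 also: score pools 667 nm emission and signal to noise measuring lysate protein binding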
[20] = tested on: Sonic hedgehog protein (Shh); assay: small-molecule binders of Shh protein, primary screen, biochemical, small-molecule microarray, 635/667 nm fluorescence (AID 1151); settings: small-molecule microarray binding, 635 nm fluorescence; higher = more signal;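 also: Shh protein binding to compounds spotted on small-molecule microarray slides; score combines spot fluorescence intensity with signal-to-noise across triplicate slides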

Sequence of Follistatin (Homo sapiens) (P19883 whole entry, looked up): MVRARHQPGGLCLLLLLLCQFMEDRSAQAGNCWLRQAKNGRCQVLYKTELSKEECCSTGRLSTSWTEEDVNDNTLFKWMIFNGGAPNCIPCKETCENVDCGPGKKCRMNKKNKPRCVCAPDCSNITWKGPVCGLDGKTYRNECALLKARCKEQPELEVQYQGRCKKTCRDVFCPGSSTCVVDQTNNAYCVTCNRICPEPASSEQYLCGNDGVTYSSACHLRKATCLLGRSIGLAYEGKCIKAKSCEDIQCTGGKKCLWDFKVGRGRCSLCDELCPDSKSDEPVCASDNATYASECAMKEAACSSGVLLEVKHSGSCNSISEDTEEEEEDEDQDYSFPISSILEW
Sequence of Streptavidin (Streptomyces avidinii) (P22629 whole entry, looked up): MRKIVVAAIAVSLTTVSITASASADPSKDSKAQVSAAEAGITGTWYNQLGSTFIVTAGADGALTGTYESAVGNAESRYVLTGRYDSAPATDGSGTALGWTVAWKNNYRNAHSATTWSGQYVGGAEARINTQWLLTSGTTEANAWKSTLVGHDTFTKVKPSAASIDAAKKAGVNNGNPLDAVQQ
Sequence of Fibroblast growth factor 2 (Homo sapiens) (P09038 whole entry, looked up): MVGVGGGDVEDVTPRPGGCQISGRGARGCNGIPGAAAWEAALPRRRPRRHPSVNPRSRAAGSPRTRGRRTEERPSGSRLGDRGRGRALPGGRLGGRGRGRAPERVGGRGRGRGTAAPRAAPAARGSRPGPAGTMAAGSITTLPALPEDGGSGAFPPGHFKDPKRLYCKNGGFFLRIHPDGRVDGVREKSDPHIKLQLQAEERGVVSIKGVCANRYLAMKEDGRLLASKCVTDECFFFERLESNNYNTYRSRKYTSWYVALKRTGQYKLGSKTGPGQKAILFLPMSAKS
Sequence of Luciferin 4-monooxygenase (Photinus pyralis) (P08659 whole entry, looked up): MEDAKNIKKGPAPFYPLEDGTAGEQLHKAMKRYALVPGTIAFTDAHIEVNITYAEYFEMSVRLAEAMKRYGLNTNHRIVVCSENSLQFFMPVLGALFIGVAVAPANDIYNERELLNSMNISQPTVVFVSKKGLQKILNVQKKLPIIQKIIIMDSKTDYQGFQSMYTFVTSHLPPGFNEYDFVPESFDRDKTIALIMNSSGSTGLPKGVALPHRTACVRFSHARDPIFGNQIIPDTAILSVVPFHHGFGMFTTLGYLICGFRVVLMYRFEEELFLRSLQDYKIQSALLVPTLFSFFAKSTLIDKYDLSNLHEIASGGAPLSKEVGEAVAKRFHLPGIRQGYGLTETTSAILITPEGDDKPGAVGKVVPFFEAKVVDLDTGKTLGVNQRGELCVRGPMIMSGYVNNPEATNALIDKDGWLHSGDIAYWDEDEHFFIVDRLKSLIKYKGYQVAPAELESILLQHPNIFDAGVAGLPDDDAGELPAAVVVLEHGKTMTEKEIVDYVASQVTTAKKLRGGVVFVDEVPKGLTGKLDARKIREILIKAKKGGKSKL
Sequence of Focal adhesion kinase 1 (Homo sapiens) (Q05397 whole entry, looked up): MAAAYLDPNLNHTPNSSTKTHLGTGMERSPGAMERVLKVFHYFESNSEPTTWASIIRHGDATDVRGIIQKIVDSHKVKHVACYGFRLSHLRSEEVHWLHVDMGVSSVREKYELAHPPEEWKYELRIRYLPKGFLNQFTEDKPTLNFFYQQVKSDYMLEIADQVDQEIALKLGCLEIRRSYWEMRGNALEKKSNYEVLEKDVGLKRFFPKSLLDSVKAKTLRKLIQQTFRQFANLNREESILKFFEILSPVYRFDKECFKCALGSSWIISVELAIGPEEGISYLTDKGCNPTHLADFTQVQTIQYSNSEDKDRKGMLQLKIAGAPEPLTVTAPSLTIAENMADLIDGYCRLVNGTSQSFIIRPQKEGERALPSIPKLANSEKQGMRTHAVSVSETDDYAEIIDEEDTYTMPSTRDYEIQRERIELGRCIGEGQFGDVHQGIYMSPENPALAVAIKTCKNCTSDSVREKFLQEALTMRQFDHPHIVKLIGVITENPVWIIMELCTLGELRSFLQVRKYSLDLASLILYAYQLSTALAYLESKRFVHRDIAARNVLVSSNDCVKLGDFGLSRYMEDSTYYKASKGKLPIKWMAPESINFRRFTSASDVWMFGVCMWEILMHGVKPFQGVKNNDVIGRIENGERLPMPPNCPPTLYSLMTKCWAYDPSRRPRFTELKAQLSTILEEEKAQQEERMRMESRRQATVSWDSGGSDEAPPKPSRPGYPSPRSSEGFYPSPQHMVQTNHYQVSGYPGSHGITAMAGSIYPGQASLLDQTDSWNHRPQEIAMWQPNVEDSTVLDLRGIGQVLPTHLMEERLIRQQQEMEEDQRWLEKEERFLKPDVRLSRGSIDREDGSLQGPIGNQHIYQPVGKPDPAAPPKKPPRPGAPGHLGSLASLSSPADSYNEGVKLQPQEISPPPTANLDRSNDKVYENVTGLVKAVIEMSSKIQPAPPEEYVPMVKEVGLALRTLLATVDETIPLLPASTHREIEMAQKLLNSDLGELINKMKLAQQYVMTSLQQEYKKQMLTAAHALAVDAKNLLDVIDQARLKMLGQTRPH
Sequence of Torsin-1A (Homo sapiens) (O14656 whole entry, looked up): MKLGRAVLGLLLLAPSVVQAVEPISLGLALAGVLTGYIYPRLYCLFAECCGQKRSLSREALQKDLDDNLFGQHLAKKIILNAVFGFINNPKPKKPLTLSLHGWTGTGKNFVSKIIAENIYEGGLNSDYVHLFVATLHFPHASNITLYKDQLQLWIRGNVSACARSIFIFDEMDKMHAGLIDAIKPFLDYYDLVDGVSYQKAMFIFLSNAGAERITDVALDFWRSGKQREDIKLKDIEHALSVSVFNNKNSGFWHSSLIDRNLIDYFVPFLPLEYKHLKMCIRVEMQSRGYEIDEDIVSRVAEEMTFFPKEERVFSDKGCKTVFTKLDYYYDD

Row | Structure (SMILES) | composite z-score [1] | composite z-score [2] | composite z-score [3] | composite z-score [4] | composite z-score [5] | composite z-score [6] | z-score [7] | composite z-score [8] | composite z-score [9] | z-score [10] | composite z-score [11] | z-score [12] | z-score [13] | z-score [14] | z-score [15] | composite z-score [16] | composite z-score [17] | composite z-score [18] | composite z-score [19] | composite z-score [20]
1 | CCN(CC)c1ccc(N2CC=CC34O[C@@H]5/C=C\CCC(C)OC(=O)C5[C@H]3C(=O)N(CCCCCO)[C@@H]4C2=O)cc1 (stereo not given in full) | -0.117 | -0.886 | -0.336 | -0.899 | -0.614 | -0.48 | 0.105 | -0.978 | 0.208 | -0.659 (inactive) | -0.408 | 0.16 (inactive) | 1.24 (inactive) | 1.16 (inactive) | -0.418 (inactive) | -1.1 | -0.016 | -1.47 | -1.59 | -0.0874
2 | C[N+](C)(C)CCCC[C@@H]1NC(=O)[C@H]2C[C@@H](C(=O)NCCCCCCNC(=O)CS)[C@@H](c3ccc(O)cc3)N2C1=O | 1.44 | -0.0478 | -0.103 | -2.2 | 1.36 | 0.247 | -0.459 | 0.0544 | -1.07 | 0.24 (inactive) | -0.195 | -0.798 (inactive) | -0.15 (inactive) | -0.947 (inactive) | -0.549 (inactive) | -1.48 | -0.024 | 2.12 | 1.3 | 0.801
3 | COCCOC(=O)N1C(=O)[C@@]2(c3cc(C#CC4=CCCCC4)ccc31)[C@H](C(N)=O)[C@H]1C(=O)O[C@H](c3ccccc3)[C@H](c3ccccc3)N1[C@@H]2c1ccc(O)cc1 | 0.753 | 1.18 | 0.671 | 0.958 | 0.886 | 0.58 | -1.1 | 0.553 | 0.686 | -1.98 (inactive) | 0.838 | -4.06 (inactive) | -1.29 (inactive) | -0.931 (inactive) | -0.438 (inactive) | 1.14 | -0.0736 | 1.03 | 0.931 | 1.08
4 | COc1ccc(C#Cc2ccc3c(c2)[C@]2(C(=O)N3)[C@H](c3ccc(O)cc3)N3[C@H](c4ccccc4)[C@H](c4ccccc4)OC(=O)[C@H]3[C@@H]2C(=O)N2CCc3cc(OC)c(OC)cc3C2)cc1 | 0.645 | 1.19 | 0.174 | 0.933 | 1.15 | 1.36 | -0.577 | 1.12 | 0.384 | -0.798 (inactive) | 0.636 | -0.678 (inactive) | -0.0604 (inactive) | 0.155 (inactive) | 0.102 (inactive) | 1.13 | -0.0521 | 0.135 | 0.0243 | 1.78
5 | CC(c1ccccc1)C(O)C1C=CC2C(=O)N(c3ccccc3)C(=O)C2N1Nc1ccccc1 (stereo not given) | 0.546 | 1.28 | 0.476 | 1.03 | 1.03 | -0.124 | -1.27 | 0.858 | 1.02 | -0.674 (inactive) | 0.821 | -3.13 (inactive) | -0.626 (inactive) | 0.246 (inactive) | 0.379 (inactive) | 1.67 | 0.0906 | 0.524 | 1.07 | 0.843
6 | OCC1C=C(/C=C/c2ccccc2)CN1Cc1ccccc1Br (stereo not given) | 1.5 | 0.278 | -0.18 | 0.891 | 1.29 | 1.39 | 0.426 | 1.51 | 0.94 | -1.05 (inactive) | 0.307 | -2.1 (inactive) | 0.0784 (inactive) | 0.856 (inactive) | -0.181 (inactive) | 0.828 | 0.126 | -0.205 | 0.818 | 1.39
7 | COc1ccc(CCNC(=O)[C@@]2(c3ccc([N+](=O)[O-])cc3)CC(=O)N(CC34CC5CC(CC(C5)C3)C4)[C@@H]2c2ccc(CO)cc2I)cc1 | 1.35 | 1.17 | 0.458 | 0.478 | 1.39 | 1.37 | -1.36 | 0.881 | 0.913 | 0.641 (inactive) | 0.522 | -5.87 (inactive) | -1.53 (inactive) | 0.378 (inactive) | -0.107 (inactive) | -0.0522 | -0.443 | 0.292 | 1.05 | 1.75
8 | C=CC[C@]1(C(=O)NCc2ccccc2)N=C(c2ccc(OCCCO)cc2)O[C@H]1c1ccccc1CN=[N+]=[N-] | 1.25 | 1.21 | 0.112 | 1.02 | 1.31 | 1.09 | 1.22 | 0.497 | 0.666 | -0.238 (inactive) | 0.625 | -3.52 (inactive) | -0.728 (inactive) | 0.857 (inactive) | -0.116 (inactive) | 0.866 | 0.682 | -0.221 | 0.631 | -0.251
9 | O=C(NC1CC1)[C@@H]1c2ccccc2C(=O)N(C2Cc3ccccc3C2)[C@H]1c1ccc(CO)cc1 | 2.65 | 1.18 | 0.167 | -0.677 | 1.29 | 0.988 | 1.64 | 0.294 | 0.0895 | 0.659 (inactive) | 0.336 | 0.192 (inactive) | -0.994 (inactive) | 0.854 (inactive) | -0.987 (inactive) | -0.286 | 0.116 | 0.795 | 1.28 | 1.05
10 | CCCC=C(CCC)[C@@H](NS(=O)(=O)c1ccc(Cl)cc1)c1ccc(C(=O)OC)cc1 | 0.817 | 0.843 | 0.0301 | 0.539 | -0.843 | -0.174 | 0.418 | 0.181 | 0.309 | 2.84 (inactive) | -0.16 | -0.296 (inactive) | -0.382 (inactive) | -0.179 (inactive) | -0.146 (inactive) | 0.997 | -0.0011 | 0.771 | 1.38 | -0.562
